# Screen size: about 310,000 compounds; about 14,000 (4.5%) showed an effect of 50% or more. Effects have a minus sign here. The sample as a whole holds a higher share of strong results than the screen did.
# Biological target: human ether-à-go-go-related gene (hERG) potassium channel (human, UniProt Q12809)
# Test: primary screen, population patch clamp on CHO cells stably expressing hERG; higher = less effect of the substance
# 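Note: peak tail current of the secondary pulse compared with the same well before compound.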
# Chain of human ether-à-go-go-related gene (hERG) potassium channel (Q12809 whole entry, looked up): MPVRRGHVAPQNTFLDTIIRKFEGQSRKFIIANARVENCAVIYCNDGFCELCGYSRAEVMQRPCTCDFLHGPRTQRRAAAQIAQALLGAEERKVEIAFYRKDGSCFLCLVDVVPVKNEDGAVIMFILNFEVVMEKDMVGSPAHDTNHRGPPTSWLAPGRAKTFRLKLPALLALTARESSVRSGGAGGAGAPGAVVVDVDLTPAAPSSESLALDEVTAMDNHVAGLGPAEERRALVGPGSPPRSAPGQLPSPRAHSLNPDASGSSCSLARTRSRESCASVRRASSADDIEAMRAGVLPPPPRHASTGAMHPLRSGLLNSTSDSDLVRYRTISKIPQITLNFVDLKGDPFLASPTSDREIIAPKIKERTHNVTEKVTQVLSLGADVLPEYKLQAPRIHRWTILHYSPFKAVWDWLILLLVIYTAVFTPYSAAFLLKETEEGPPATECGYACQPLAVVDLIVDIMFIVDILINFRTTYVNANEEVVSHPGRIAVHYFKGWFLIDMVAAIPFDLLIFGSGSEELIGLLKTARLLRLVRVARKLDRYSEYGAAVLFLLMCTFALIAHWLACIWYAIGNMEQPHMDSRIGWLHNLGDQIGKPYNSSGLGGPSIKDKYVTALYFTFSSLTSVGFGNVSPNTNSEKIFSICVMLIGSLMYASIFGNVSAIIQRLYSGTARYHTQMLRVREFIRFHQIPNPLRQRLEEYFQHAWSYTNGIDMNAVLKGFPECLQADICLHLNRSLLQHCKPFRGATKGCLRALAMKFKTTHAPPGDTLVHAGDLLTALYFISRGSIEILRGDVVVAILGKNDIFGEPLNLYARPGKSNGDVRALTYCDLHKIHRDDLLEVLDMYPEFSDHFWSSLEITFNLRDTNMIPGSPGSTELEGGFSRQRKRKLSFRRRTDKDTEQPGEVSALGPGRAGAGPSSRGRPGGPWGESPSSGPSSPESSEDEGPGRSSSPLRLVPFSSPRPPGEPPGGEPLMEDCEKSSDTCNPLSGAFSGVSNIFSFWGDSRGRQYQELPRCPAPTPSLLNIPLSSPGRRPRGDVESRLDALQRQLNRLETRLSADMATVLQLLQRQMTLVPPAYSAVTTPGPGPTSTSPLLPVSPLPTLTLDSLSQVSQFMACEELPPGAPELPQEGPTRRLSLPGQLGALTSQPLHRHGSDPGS
row,Compound,"hERG current change (%, negative = inhibition) at 10uM"
1,Cc1ccccc1S(=O)(=O)NCc1cccnc1,5.17%
2,CC(=O)NS(=O)(=O)c1ccc(NC(=O)c2ccc(NC(=O)c3cccs3)cc2)cc1,2.48%
3,CCCCOc1ccc(C(=O)CCN2CCCCC2)cc1.Cl,-61.5%
4,O=C(c1nnc(Cc2ccc(Cl)cc2)o1)N1CCOCC1,10.7%
5,Cc1ccc(CSC2=Nc3ccccc3C3=NC(CCC(=O)NCc4ccco4)C(=O)N23)cc1 (stereo not shown),-68.8%
6,N/C(=N\OC(=O)c1ccc(F)cc1)c1ccc(Br)cc1,15.4%
7,CC(C)C1N(C(=O)CN2CCCC2)CCN1S(=O)(=O)c1ccccc1 (stereo not shown),11%
8,c1cn(CCCNc2ncnc3nc[nH]c23)cn1,8.93%
9,Cc1cc(C(=O)Nn2c(-c3ccc(Br)cc3)nc3ccccc3c2=O)ccc1[N+](=O)[O-],8.86%
10,COc1ccc(/C=N\N2CCN(Cc3ccccc3Cl)CC2)cc1.Cl,-62.4%
11,O=C(c1ccc(CN2CCOCC2)cc1)N1CCN(Cc2ccccc2)CC1,15.4%
12,COc1ccc(O)c(CN2CCN(C/C=C/c3ccccc3)CC2)c1,-51.9%
13,CCNC(=O)COc1ccc(/C=C2\COc3ccccc3C2=O)cc1OC,-71.8%
14,COc1ccccc1N1CCN(C(=O)C(=O)c2c[nH]c3ccccc23)CC1,0.156%
15,O=C(NCCCC1CCCC1)C1CCC(=O)N(Cc2ccccc2F)C1 (stereo not shown),-9.03%
16,c1ccc(-c2ccc(CN3C[C@@H]4C(c5ccccc5)C5(c6ccccc6)CC4(C5)[C@H]3c3ccccc3)cc2)cc1 (stereo partly shown),-5.02%
17,CCC(C)NC(=O)CCC(=O)Nc1ccc2nc(N3CCOCC3)cc(C)c2c1 (stereo not shown),2.55%
18,CCOc1ccccc1NC(=O)CN1CCC(C(=O)c2ccc(OC)cc2)CC1,-65.9%
19,CCCn1c(CCNC(=O)c2cccs2)nc2ccccc21,-36.1%
20,COc1cc(C=O)ccc1OCc1ccncc1,16.5%
21,O=C(c1ccc2c(c1)OCO2)N1CCN(c2cccc(C(F)(F)F)c2)CC1,-53.8%

row,Compound,"hERG current change (%, negative = inhibition) at 10uM"
1,CCCCNC(=O)CC1N=C2c3ccccc3N=C(SCC(=O)Nc3ccccc3C)N2C1=O (stereo not shown),-0.929%
2,CCOC(=O)CON1C(=O)c2ccccc2C1=O,-5.5%
3,Cc1nnc(SCC(=O)NC2CCCCCC2)n1C,23.4%
4,O=C(Nc1ccccc1Cl)c1cc(S(=O)(=O)N2CCCCC2)ccc1N1CCOCC1,-39.7%
5,O=C(O)c1ccccc1NC(=O)N1C[C@H]2C[C@@H](C1)c1cccc(=O)n1C2,3.86%
6,COc1ccccc1C(CC(=O)Nc1nccs1)c1ccco1 (stereo not shown),2.68%
7,CCCCCCNC(=O)N[C@H](Cc1ccc(O)cc1)C(=O)NCCC[C@H]1CN2C(=NC[C@H]2CCC)N1CC1CCC1,9.27%
8,Cc1ccccc1CCNC(=O)C1CCC(=O)N(Cc2ccc(Cl)cc2)C1 (stereo not shown),-33.4%
9,Cc1ccc2c(c1)C1CN(C)CCC1N2C(=S)NC(=O)c1ccc(Cl)cc1Cl (stereo not shown),-71%
10,COC(=O)C(CC(C)C)NC(=O)CNC(=O)c1ccccc1C (stereo not shown),3.34%
11,O=c1[nH]c(=S)n(Cc2ccc(F)cc2)c(O)c1C=NCC1CCCO1 (stereo not shown),-61.9%
12,CC(C)NC(=O)CSc1nc(N)c(NC(=O)c2ccco2)c(=O)[nH]1,14.7%
13,O=C(NCC(=O)N(c1ccccc1)C(C(=O)NC1CCCCC1)c1ccncc1)c1ccco1 (stereo not shown),5.92%
14,COc1ccc([N+](=O)[O-])cc1NC(=O)c1cncc(Br)c1,-12.2%
15,CC(C)(O)CC[C@@H](O)[C@](C)(O)C1CC[C@@]2(O)C3=CC(=O)[C@]4(O)C[C@@H](O)[C@@H](O)C[C@]4(C)C3CC[C@]12C (stereo partly shown),30.1%
16,Cn1cc(CN2CCN(CCO)CC2)c(-c2ccc(Oc3ccccc3)cc2)n1,-32.3%
17,CCOC(=O)C(=CNc1cc(C)ccc1-n1cccc1)C(=O)OCC,2.05%
18,CNC1=C([N+](=O)[O-])CC([N+](=O)[O-])=C(N2CCNCC2)N1C,8.57%
19,O=C1C2CCCN2C(=O)N1CCCN1CCN(c2cccc(Cl)c2)CC1 (stereo not shown),-2.8%
20,COc1cc(/C=N/NS(=O)(=O)c2ccc(Br)cc2)ccc1O,1.58%
21,Cc1ccc(CNC(=O)c2cc(S(=O)(=O)N3CCOCC3)cn2C)cc1,-12.5%

row,Compound,"hERG current change (%, negative = inhibition) at 10uM"
1,COc1ccc(CNC(=O)c2cccc3c2C(=O)N(Cc2cccnc2)C3)cc1,-38.6%
2,Cc1c(NC(=O)COC(=O)/C=C/c2cccc(Cl)c2)c(=O)n(-c2ccccc2)n1C,-58.7%
3,C=CCN(c1ccc(Br)cc1C(=O)OC)S(C)(=O)=O,0.801%
4,COc1ccc(-c2cc(C)no2)cc1S(=O)(=O)N(C)c1cccc(C)c1,-82.5%
5,Cc1ccc(N/C(N)=N/c2nc(CSc3nnc(C)s3)cc(=O)[nH]2)c(C)c1,-8.86%
6,COc1cc(CNCCN(C)C)c(Br)cc1OCC(=O)NCc1ccccc1,-29.2%
7,O=S(=O)(c1ccc(OCC(O)CN2CCC(Cc3ccccc3)CC2)cc1)N1CCOCC1 (stereo not shown),-44.4%
8,Cc1ccc(-c2nc(CN3CCCC(C(=O)N4CCOCC4)C3)c(C)o2)cc1 (stereo not shown),-37.5%
9,CCOc1ccc(C(=O)Nc2ccc(CN3CCOCC3)cc2)cc1Cl,-56%
10,Cc1nc2ccn(Cc3ccccc3)c(=O)c2cc1C(=O)N1CCN(c2ccccc2)CC1,-74%
11,COc1ccc(/C=N/N=C/c2ccc(OC)c(O)c2)cc1O,23.2%
12,Cn1cc(P(=O)(N2CCOCC2)N2CCOCC2)cc1P(=S)(N1CCOCC1)N1CCOCC1,16.6%
13,CCc1cccc(C)c1NC(=S)NCC(c1cccnc1)N(C)C (stereo not shown),5.1%
14,O=C(CCn1nc(-c2ccccc2)ccc1=O)N1CCN(c2ccccc2)CC1,-11.2%
15,COc1ccc(OC)c(CN2CCC(C(=O)N3CCN(c4ccccc4F)CC3)CC2)c1.O=C(O)C(=O)O,-65.3%
16,O=C(Nc1ccc(C(=O)N2CCCC2)cc1)c1ccc(F)cc1Cl,0.232%
17,O=C(C1CCCCC1)N1CCN(S(=O)(=O)c2cccc([N+](=O)[O-])c2)CC1,-13.1%
18,CCCCCCC1NC(C(=O)O)CS1 (stereo not shown),-0.451%
19,Cc1ccc(-n2c(=O)c3sccc3n(CC(=O)NC3CCCCC3)c2=O)cc1,9.86%
20,CCOC(=O)/C=C/c1ccc2c(c1)S(=O)(=O)N(Cc1ccc(OC)cc1)[C@H]2CC(=O)OCC,-18.2%
21,Cc1ccsc1C(=O)N1CCN(c2ncc(C(F)(F)F)cc2Cl)CC1,-21%

row,Compound,"hERG current change (%, negative = inhibition) at 10uM"
1,O=[N+]([O-])c1ccc(Nc2ccc(Cl)cc2)nc1,21.7%
2,COc1ccccc1N1CC(C(=O)Nc2nnc(SCC(=O)NC(C)C)s2)CC1=O (stereo not shown),20.1%
3,CCCn1cc(CN2CCC(n3nccc3NC(=O)c3ccccc3)CC2)c(C)n1,-11%
4,CC1(C)O[C@@H]2CC3C4C[C@H](F)C5=CC(=O)C=CC5(C)C4C(O)CC3(C)[C@]2(C(=O)CO)O1 (stereo partly shown),1.68%
5,COc1ccccc1CNS(=O)(=O)c1ccc2c(c1)NC(=O)CS2,-1.59%
6,CCOc1cc(N2CCOCC2)c(OCC)cc1NC(=O)CSc1n[nH]c(N)n1,38.2%
7,O=C(Nc1ccnn1C1CCN(Cc2cc(Cl)ccc2O)CC1)C1CC1,-55%
8,Cc1cccc(NC(=O)c2ccc(C(=O)Nc3cccc(C)c3)nc2)c1,23.2%
9,Cc1cc(=O)[nH]c(N/N=C/c2sccc2C)n1,-1.84%
10,O=C(Nc1ccc2c(c1)OCO2)C1Cc2ccccc2CN1S(=O)(=O)c1cccs1 (stereo not shown),4.05%
11,CCCN(CCC)CC(O)COc1ccccc1C(=O)Nc1ccccc1.Cl (stereo not shown),-68.2%
12,O/N=C/c1cccc[n+]1CCCCCC[n+]1ccccc1/C=N/O.[Br-],20.1%
13,COC(=O)c1cc(S(=O)(=O)NCc2ccc3c(c2)OCO3)cn1C,-0.484%
14,O=C(CCC(=O)N1CCCC1)Nc1ccc([N+](=O)[O-])cc1,-1.25%
15,Cc1ccc(CN2CCC(n3nccc3NC(=O)C3CCOC3)CC2)cc1C (stereo not shown),-20.5%
16,O=C(CNC(=O)c1ccc(Oc2ccccc2)cc1)OC1CCCCC1=O (stereo not shown),-72.2%
17,COc1cccc2c(=O)c3c([nH]c12)OC(C)(C)C3,13%
18,COC(=O)C(=O)/C=C(\O)c1c(C)cc(C)cc1C,14.9%
19,COC(=O)c1c(C(=O)OC)c(-c2ccc(Br)cc2)n2c1CS(=O)C2 (stereo not shown),-1.16%

# — paper PMC4336329 (PLoS ONE, 2015)
